About 83,000 compounds went through this panel and 20% of them were active in at least one assay; those are over-represented in the sample as a whole.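 Single-concentration screen, 48 h exposure, 96-well plates. Endpoint: percent growth. Below 10 = active.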 Values without a mark were called inactive. Active and inactive are the calls of the source.

This assay concerns CAKI-1 renal. The assay can be described thus: NCI-60 one-dose screen, 48 h (100 = growth as untreated, 0 = no growth, -100 = all killed). The settings on record: 10 µM unless noted. The procedure:
Growth inhibition of the CAKI-1 human tumor cell line is measured as a screen for anti-cancer activity. Cells are grown in 96 well plates and exposed to the test compound for 48 hours. Compounds are tested at a single concentration, which is 10^-5 M for most compounds. The reported endpoint is percent growth (GI% or GIPRCNT), where numbers from 0 - 100% represent growth inhibition, and numbers from -100% - 0 represent cell death. For example, a value of 40 represents 60% growth inhibition. A value of 0 means no net growth occurred over the course of the experiment. A value of -40 indicates 40% of cells at the beginning of the experiment died by the end of the experiment. A value of -100 means all cells are dead at the end of the experiment.
NCI-60 Human Tumor Cell Lines Screen was performed using the standard one-dose NCI protocol, which is described in more detail at https://dtp.cancer.gov/discovery_development/nci-60/default.htm.
Compounds with GIPRCNT values below 10 were considered active. Activity score was based on GIPRCNT using the following formula: […]
Score is 0 for GIPRCNT values of 100 or above, 50 for GIPRCNT values of 0, and 100 for GIPRCNT values of -100.
Regarding `C/C(=N/NC(N)=S)c1ccc(Nc2nc(SCC(C)C)nc(-c3ccc(F)cc3)c2C#N)cc1`, the growth was -9.45% (active). The figure for `COc1cc(-c2nc3ccc(-c4nnc(SCC(=O)Nc5ccc(C(=O)/C=C/c6ccc(Cl)cc6)cc5)o4)cc3[nH]2)cc(OC)c1OC` is 97.2%; for `Cc1cccc2sc(/N=C(\N)C(Cl)(Cl)Cl)nc12` it is 85.3%; for `CN1C(=S)N(C)C2C1NN=C1SC(c3ccccc3)=CC(=O)N12` (stereo not given) it is 90.8%. Take `Cc1ccc(-c2nc(C(Cl)Cl)nc3cc(-c4ccccc4)nn23)cc1`: the growth is -22.9% (active). The figure for `Cn1ccnc1C(=O)/C=C/c1ccc(NC(=O)Nc2ccc(F)cc2)cc1` is 55.1%; for `Cc1c(Nc2nnc(SCC(=O)Nc3sc4c(c3C#N)CCCC4)s2)c(=O)n(-c2ccccc2)n1C` it is 110%. The figure for `O=C1/C(=C/C2=Cc3ccccc3OC2)SC(=S)N1c1ccc(F)cc1` is 90.6%; for `CCOc1ccc2nc(NC(=O)c3ccc(C(F)(F)F)cc3)sc2c1` it is 98.1%; for `COc1ccc(/C=N/NC(=O)c2[nH]c3ccc(Br)cc3c2-c2ccccc2)o1` it is 26.3%. As to `CC(=O)Oc1ccccc1C(=O)Nc1ccc(C(=O)/C=C/c2ccncc2)cc1`, the growth is 62.6%.

`COc1ccccc1C(=O)CSc1nc(Nc2ccc(S(N)(=O)=O)cc2)c2ccccc2n1`: the growth is 91.1%. `CC(C)(C)OC(=O)N1C(=O)c2c(c3c4ccccc4[nH]c3c3ccc4ccccc4c23)C1=O`: the growth was 26%. For the compound `COc1ccc(C(=O)/C=C/c2ccc(Oc3nc(NCCO)nc(N4CCOCC4)n3)c(OC)c2)cc1`, the growth is 56%. For `CC(O)C(NC(=O)C1CCCN1C(=O)CNC(=O)C1CC(=O)NCC(=O)NC(Cc2c[nH]c3ccccc23)C(=O)NC(Cc2ccc(O)cc2)C(=O)NCC(=O)NC(CO)C(=O)NC(CCC(N)=O)C(=O)NC(Cc2c[nH]c3ccccc23)C(=O)N1)C(=O)NCC(=O)NC(CCC(N)=O)C(=O)NC(CCCNC(=N)N)C(=O)NC(CC(=O)O)C(=O)O` (stereo not given), the growth is 91.5%. The figure for `C=CCn1c(SCC(=O)c2ccc(Br)cc2)nnc1-c1c[nH]c2ccccc12` is 90.2%; for `N#Cc1nc(-c2ccccc2)oc1S(=O)(=O)N1CCCCC1` it is 17.4%. Turning to `CN(C)c1ccc(-c2c(NC(C)(C)C)nc3c(OCCc4ccccc4)cccn23)cc1`, the growth is 11.7%. As to `CS(=O)(=O)c1ccc(-c2nc3ccccn3c2C=Nc2ccc(Cl)cc2)cc1`, the growth was 42.9%. The figure for `Nc1ncc(-c2ccc3ncnc(N4CCc5cc(F)c(Cl)cc54)c3c2)cc1CO` is 2.97% (active); for `CS(=O)(=O)c1ccc(-c2nc3ccccn3c2/C=N/Nc2nc(-c3ccc(Cl)cc3)cs2)cc1` it is 91.8%. Consider `COc1cc(/C=C/C(=O)c2cc(OC)c(OC)c(OC)c2)ccc1OCc1ccc(F)cc1`, for which the growth is 45.8%. As to `CCC/C=C/C=C/C(=O)N[C@@H](Cc1cc(F)cc(F)c1)C(=O)N[C@@H]1C(=O)N2CCC[C@H]2C(=O)N2CCCC[C@H]2C(=O)N[C@@H](C)C(=O)N2C[C@H](C)C[C@H]2C(=O)O[C@H]1C`, the growth is 11.5%. In the case of `CCOC(=O)c1sc(NCC(=O)Nc2cccc([N+](=O)[O-])c2)c(C(=O)OCC)c1C`, the growth was -17.5% (active). In the case of `CC(C)(C)Nc1nc2c(OCCc3ccccc3)cccn2c1-c1cccc(F)c1`, the growth is -11.5% (active). For `N#Cc1c(-c2ccc(F)cc2)nc2c(C#N)c(Nc3ccccc3)nn2c1N`, the growth was 90.7%. As for `Cn1cc(-c2cc(N)n3nc(-c4cn(C)c5ccc(Br)cc45)cc3n2)c2cc(Br)ccc21`, the growth is 79%. Consider `Cc1nc2cnc(N)c(C#Cc3cncc(C(=O)Nc4ccc(Cl)c(C(F)(F)F)c4)c3)c2nc1C`, for which the growth is 18.8%.

For `CN(C)c1ccc(/C=c2\sc3nc4ccccc4n3c2=O)cc1`, the growth was 93.3%.

For `COc1cc(-c2ccc3ncnc(NC(C)c4ccccc4)c3c2)cnc1OC` (stereo not given), the growth is 16.4%. On to `O=C1Nc2ccccc2Oc2ccc(S(=O)(=O)CC3CO3)cc21` (stereo not given), for which the growth was 44.1%. Take `Nc1c(C(=O)Nc2ccc(C(F)(F)F)cc2)sc2nc(-c3cnccn3)cc(-c3cccs3)c12`: the growth was 16.2%.

As to `Clc1ccc2c(NCCCn3ccnc3)c3oc4ccc(Cl)cc4c3nc2c1`, the growth is 60.5%. As for `CS(=O)(=O)c1ccc(-n2cc(/C=C/C(=O)c3ccc(NC(=O)CO[N+](=O)[O-])cc3)c(-c3ccc(Cl)cc3)n2)cc1`, the growth is 109%. As for `CNC(=O)c1cc(-c2ccc(NC(=O)Nc3ccc(N4CCN(C)CC4)c(C(F)(F)F)c3)cc2)nc2cccnc12`, the growth is -80.4% (active).

As to `COc1ccc(/C=C2\SC(=Nc3cc(C)[nH]n3)NC2=O)cc1`, the growth is 83.4%. As to `Cn1ccnc1C(=O)/C=C/c1ccc(NC(=O)Nc2ccccc2)cc1`, the growth was 31.9%. `N#Cc1c(-c2ccc(Cl)cc2)nc(SCc2ccccc2)nc1N1CCNCC1`: the growth was 53.1%.

In the case of `COc1ccc(C(=O)/C=C/c2ccc(OCc3ccc(Cl)cc3)c(OC)c2)cc1OC`, the growth is 59.7%.

Regarding `COc1ccc(/C=N/Nc2ccnc3cc(Cl)ccc23)cc1Cl`, the growth is -83.5% (active).

Source of the values: PubChem BioAssay (NCI).
